# Measured values taken from PubChem BioAssay (Tox21).
# Values without a mark were called inactive. Records with an inconclusive call do not appear. Entries that show only a call come without a potency. The source made the active and inactive calls. The call rests on the fitted dose curve; in most records, active means well fitted curve in the direction sought with a large enough effect in the repeat runs; inconclusive means weak or mixed curves; inactive means no such curve, though single readings can be large; an effect the other way counts as inactive or inconclusive.
# Tests used:
# [1] = Human pregnane X receptor (PXR) small molecule agonists, qHTS cell viability counter screen (AID 1346977); further: nearly all actives have a fitted effect of over 50% in size
# Procedure, shortened: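 PXR-Luc HepG2, 2,000 cells/well, 5% charcoal-stripped FBS; 5hr settle; cpd 24hr, 37C/5% CO2; CellTiter-Fluor at 23hr, read 1hr later (fluorescence).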
# [2] = Caspase-3/7 induction in HepG2 cells by small molecules, qHTS assay (AID 1346978); further: nearly all actives have a fitted effect of over 15% in size
# Procedure, shortened: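 Wild-type HepG2 cells (2,000/well) were settled 5 h at 37 C, 5% CO2, then exposed to compounds in DMSO for 17 h. Caspase-3/7 activity was read by luminescence 30 min after adding Caspase-Glo 3/7 reagent at room temperature.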
# [3] = Caspase-3/7 induction in CHO-K1 cells by small molecules, qHTS cell viability counter screen (AID 1346979); further: nearly all actives have a fitted effect of over 35% in size
# Procedure, shortened: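 Cells (CHO-K1, wild type) are plated at 1,500 per well and incubated 5hr. Test compounds in DMSO are then pinned in, followed by 16hr at 37C and 5% CO2. Viability is read by CellTiter-Fluor fluorescence after 1hr.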
# [4] = Caspase-3/7 induction in CHO-K1 cells by small molecules, qHTS assay (AID 1346980); further: nearly all actives have a fitted effect of over 15% in size
# Procedure, shortened: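 Wild-type cells were seeded at 1,500 per well and settled 5 hr at 37 C, 5% CO2, then exposed to DMSO-dissolved compounds for 17 hr. Caspase-Glo 3/7 reagent was added, and luminescence was read after 30min at room temperature.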
# [5] = Caspase-3/7 induction in HepG2 cells by small molecules, qHTS cell viability counter screen (AID 1346981); further: series mostly up to about 92 µM; nearly all actives have a fitted effect of over 30% in size
# Procedure, shortened: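 Viability determined by CellTiter-Fluor fluorescence in HepG2 wells also used for the luminescent Caspase-Glo 3/7 read. Compounds were present for 16 hr at 37 C, 5% CO2 before reagent addition.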
# [6] = molecular target: Nuclear receptor subfamily 1 group I member 2 (Homo sapiens) (UniProt O75469); assay: Human pregnane X receptor (PXR) small molecule agonists, qHTS assay (AID 1346982); further: nearly all actives have a fitted effect of over 35% in size; further: potency means the concentration at half of the fitted maximal effect
# Sequence of Nuclear receptor subfamily 1 group I member 2 (Homo sapiens) (O75469 whole entry, looked up): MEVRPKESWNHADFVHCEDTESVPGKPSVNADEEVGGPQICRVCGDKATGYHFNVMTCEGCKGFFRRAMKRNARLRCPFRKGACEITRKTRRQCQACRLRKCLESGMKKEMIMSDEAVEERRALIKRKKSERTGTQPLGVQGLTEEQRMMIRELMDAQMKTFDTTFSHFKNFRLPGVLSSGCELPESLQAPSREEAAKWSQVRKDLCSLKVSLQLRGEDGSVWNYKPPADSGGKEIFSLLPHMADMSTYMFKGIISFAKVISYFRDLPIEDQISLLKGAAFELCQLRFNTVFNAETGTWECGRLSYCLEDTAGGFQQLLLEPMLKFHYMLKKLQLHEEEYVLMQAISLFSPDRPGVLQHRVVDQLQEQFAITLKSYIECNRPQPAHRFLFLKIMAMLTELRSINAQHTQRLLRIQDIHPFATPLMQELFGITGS
# Procedure, shortened: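 Compound-induced hPXR transactivation of a CYP3A4 luciferase reporter was scored in HepG2 PXR-Luc cells over 24 hr at 37 C, 5% CO2, by luminescence.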
# [7] = molecular target: Cytochrome P450 2D6 (Homo sapiens) (UniProt P10635); assay: Cytochrome P450 Family 2 Subfamily D Member 6 (CYP2D6) small molecule antagonists: luciferase reporter qHTS assay (AID 1671196); further: nearly all actives have a fitted effect of over 50% in size; further: potency means the concentration at half of the fitted maximal effect; on activity change, negative = inhibition: series mostly up to about 120 µM
# Sequence of Cytochrome P450 2D6 (Homo sapiens) (P10635 whole entry, looked up): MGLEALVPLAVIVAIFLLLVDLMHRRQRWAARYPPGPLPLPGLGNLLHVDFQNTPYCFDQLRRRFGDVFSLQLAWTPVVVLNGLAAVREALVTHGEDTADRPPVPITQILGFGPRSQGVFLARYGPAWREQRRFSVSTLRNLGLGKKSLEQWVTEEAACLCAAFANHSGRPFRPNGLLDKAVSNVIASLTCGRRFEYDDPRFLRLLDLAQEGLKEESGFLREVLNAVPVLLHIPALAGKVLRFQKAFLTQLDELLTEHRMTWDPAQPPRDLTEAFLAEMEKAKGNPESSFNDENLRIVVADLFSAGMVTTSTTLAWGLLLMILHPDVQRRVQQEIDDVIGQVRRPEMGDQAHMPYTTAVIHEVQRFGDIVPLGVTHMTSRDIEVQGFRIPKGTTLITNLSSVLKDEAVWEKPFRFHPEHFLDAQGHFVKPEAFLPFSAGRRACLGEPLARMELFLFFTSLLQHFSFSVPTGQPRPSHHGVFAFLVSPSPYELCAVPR
# Procedure, shortened: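 Each well received CYP2D6 with its proluciferin substrate and chemical, sat 10 min, then got NADPH regeneration solution for 1 h at room temperature. Luminescence in RLU served as the activity measure.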
compound,measurement,setting,value
CCCC(C)C(=O)O (centres undefined),Potency,[1],inactive
same,outcome,[2],inactive
same,Potency,[3],inactive
same,outcome,[4],inactive
same,outcome,[5],inactive
same,Potency,[6],inactive
same,Potency,[7],34.2 µM (active)
C#CC(O)CCCCC (centres undefined),Potency,[1],inactive
same,outcome,[2],inactive
same,Potency,[3],inactive
same,outcome,[4],inactive
same,outcome,[5],inactive
same,Potency,[6],inactive
same,Potency,[7],inactive
C1=C\CC/C=C\CC/C=C\CC/1,Potency,[1],inactive
same,outcome,[2],inactive
same,Potency,[3],inactive
same,outcome,[4],inactive
same,outcome,[5],inactive
same,Potency,[6],inactive
same,Potency,[7],inactive
c1ccc2cnncc2c1,Potency,[1],inactive
same,outcome,[2],inactive
same,Potency,[3],inactive
same,outcome,[4],inactive
same,outcome,[5],inactive
same,Potency,[6],inactive
same,Potency,[7],inactive
COc1cccc(OC)c1,Potency,[1],inactive
same,outcome,[2],inactive
same,Potency,[3],inactive
same,outcome,[4],inactive
same,outcome,[5],inactive
same,Potency,[6],inactive
same,Potency,[7],inactive
CCCCCCCCC=O,Potency,[1],inactive
same,outcome,[2],inactive
same,Potency,[3],inactive
same,outcome,[4],inactive
same,outcome,[5],inactive
same,Potency,[6],inactive
same,Potency,[7],inactive
Oc1cc(O)c2c(c1)O[C@H](c1ccc(O)c(O)c1)[C@H](O)C2,Potency,[1],inactive
same,outcome,[2],inactive
same,Potency,[3],inactive
same,outcome,[4],inactive
same,outcome,[5],inactive
same,Potency,[6],inactive
same,Potency,[7],inactive
CN1[C@@H]2CC[C@H]1CC(NC(=O)n1c(=O)[nH]c3ccccc31)C2 (some centres undefined),Potency,[1],inactive
same,outcome,[2],inactive
same,Potency,[3],inactive
same,outcome,[4],inactive
same,outcome,[5],inactive
same,Potency,[6],inactive
same,Potency,[7],0.776 µM (active)
CCCCC=O,Potency,[1],inactive
same,outcome,[2],inactive
same,Potency,[3],inactive
same,outcome,[4],inactive
same,outcome,[5],inactive
same,Potency,[6],inactive
same,Potency,[7],inactive
COc1ccc2cc(C=O)ccc2c1,Potency,[1],inactive
same,outcome,[2],inactive
same,Potency,[3],inactive
same,outcome,[4],inactive
same,outcome,[5],inactive
same,Potency,[6],inactive
same,Potency,[7],inactive
COCc1ccc(COC)cc1,Potency,[1],inactive
same,outcome,[2],inactive
same,Potency,[3],inactive
same,outcome,[4],inactive
same,outcome,[5],inactive
same,Potency,[6],inactive
same,Potency,[7],inactive
CC12CCC(CC1=O)C2(C)C (centres undefined),Potency,[1],inactive
same,outcome,[2],inactive
same,Potency,[3],inactive
same,outcome,[4],inactive
same,outcome,[5],inactive
same,Potency,[6],inactive
same,Potency,[7],inactive
NC(=S)Nc1cccc2ccccc12,"activity change, negative = cytotoxicity",[1],-0.344% [at 8.39 µM]
same,caspase activation,[2],1% [at 8.39 µM]
same,"activity change, negative = cytotoxicity",[3],-1.57% [at 8.39 µM]
same,caspase-3/7 activation,[4],0.137% [at 8.39 µM]
same,"activity change, negative = cytotoxicity",[5],-1.33% [at 8.39 µM]
same,activation,[6],-0.9% [at 8.39 µM]
same,Potency,[7],2.01 µM (active)
O=Cc1ccccc1[N+](=O)[O-],Potency,[1],inactive
same,outcome,[2],inactive
same,Potency,[3],inactive
same,outcome,[4],inactive
same,outcome,[5],inactive
same,Potency,[6],inactive
same,Potency,[7],inactive
CNC(=O)c1c(I)c(NC(=O)CCCCC(=O)Nc2c(I)c(C(=O)O)c(I)c(C(=O)NC)c2I)c(I)c(C(=O)O)c1I,Potency,[1],inactive
same,outcome,[2],inactive
same,Potency,[3],inactive
same,outcome,[4],inactive
same,outcome,[5],inactive
same,Potency,[6],inactive
same,Potency,[7],inactive
CCCCCCCCCCCCCCC,Potency,[1],inactive
same,outcome,[2],inactive
same,Potency,[3],inactive
same,outcome,[4],inactive
same,outcome,[5],inactive
same,Potency,[6],inactive
same,Potency,[7],inactive
CC/C=C\C#N,Potency,[1],inactive
same,outcome,[2],inactive
same,Potency,[3],inactive
same,outcome,[4],inactive
same,outcome,[5],inactive
same,Potency,[6],inactive
same,Potency,[7],inactive
CN(C)N=Nc1ccccc1,Potency,[1],inactive
same,outcome,[2],inactive
same,Potency,[3],inactive
same,outcome,[4],inactive
same,outcome,[5],inactive
same,Potency,[6],inactive
same,Potency,[7],inactive
COC(=O)CCCCCCCCC(=O)OC,Potency,[1],inactive
same,outcome,[2],inactive
same,Potency,[3],inactive
same,outcome,[4],inactive
same,outcome,[5],inactive
same,Potency,[6],inactive
same,Potency,[7],inactive
NC1CCN(c2cccc(Cl)n2)CC1,Potency,[1],inactive
same,outcome,[2],inactive
same,Potency,[3],inactive
same,outcome,[4],inactive
same,outcome,[5],inactive
same,Potency,[6],inactive
same,Potency,[7],1.23 µM (active)
C=C(C)[C@H]1CC=C(C)CC1,Potency,[1],inactive
same,outcome,[2],inactive
same,Potency,[3],inactive
same,outcome,[4],inactive
same,outcome,[5],inactive
same,Potency,[6],61.1 µM (active)
same,Potency,[7],35.6 µM (active)
Cc1nc(-c2ccc(OCC(C)C)c(C#N)c2)sc1C(=O)O,Potency,[1],inactive
same,outcome,[2],inactive
same,Potency,[3],inactive
same,outcome,[4],inactive
same,outcome,[5],inactive
same,Potency,[6],0.106 µM (active)
same,Potency,[7],inactive
O=c1[nH]c(=O)n([C@H]2O[C@H](CO)[C@@H](O)[C@@H]2O)cc1/C=C\Br,Potency,[1],inactive
same,outcome,[2],inactive
same,Potency,[3],inactive
same,outcome,[4],inactive
same,outcome,[5],inactive
same,Potency,[6],inactive
same,Potency,[7],inactive
C=C(C)C(=O)OCCCCCCCCCCCCCCCCCC,"activity change, negative = cytotoxicity",[1],-1.38% [at 19 µM]
same,caspase activation,[2],-1.69% [at 19 µM]
same,"activity change, negative = cytotoxicity",[3],-0.104% [at 19 µM]
same,caspase-3/7 activation,[4],0.453% [at 19 µM]
same,"activity change, negative = cytotoxicity",[5],-0.0917% [at 19 µM]
same,activation,[6],-0.119% [at 19 µM]
same,"activity change, negative = inhibition",[7],2.34% [at 23.6 µM]
CC1(C)OC(=O)Nc2ccc(Br)cc21,Potency,[1],inactive
same,outcome,[2],inactive
same,Potency,[3],inactive
same,outcome,[4],inactive
same,outcome,[5],inactive
same,Potency,[6],23.7 µM (active)
same,Potency,[7],inactive
CCCCc1ccc2cccc(S(=O)(=O)O)c2c1,Potency,[1],inactive
same,outcome,[2],inactive
same,Potency,[3],inactive
same,outcome,[4],inactive
same,outcome,[5],inactive
same,Potency,[6],inactive
same,Potency,[7],inactive
O=C(O)C(O)[C@H](O)[C@@H](O)[C@H](O)[C@H](O)CO (some centres undefined),Potency,[1],inactive
same,outcome,[2],inactive
same,Potency,[3],inactive
same,outcome,[4],inactive
same,outcome,[5],inactive
same,Potency,[6],inactive
same,Potency,[7],64 µM (active)
CC1=CC(=O)CCC1,Potency,[1],inactive
same,outcome,[2],inactive
same,Potency,[3],inactive
same,outcome,[4],inactive
same,outcome,[5],inactive
same,Potency,[6],inactive
same,Potency,[7],inactive
NC(=O)c1c(Cl)cccc1Cl,Potency,[1],inactive
same,outcome,[2],inactive
same,Potency,[3],inactive
same,outcome,[4],inactive
same,outcome,[5],inactive
same,Potency,[6],0.0611 µM (active)
same,Potency,[7],31.7 µM (active)
C=CCOc1nc(OCC=C)nc(OCC=C)n1,Potency,[1],inactive
same,outcome,[2],inactive
same,Potency,[3],inactive
same,outcome,[4],inactive
same,outcome,[5],inactive
same,Potency,[7],39.9 µM (active)
